Outcome and AC50 data for 39 compounds are collected here from PubChem BioAssay (EPA / NIEHS).

Molecules are shown by their SMILES. Where a structure was tested more than once in an assay, its records may differ in their call. The source made the active and inactive calls. How the source made its calls: active means hit-call score of the fitted dose curve at least 0.9, where 1 is the maximum; inactive means score below 0.9.

Chain of Tumor necrosis factor (Homo sapiens) (P01375 whole entry, looked up): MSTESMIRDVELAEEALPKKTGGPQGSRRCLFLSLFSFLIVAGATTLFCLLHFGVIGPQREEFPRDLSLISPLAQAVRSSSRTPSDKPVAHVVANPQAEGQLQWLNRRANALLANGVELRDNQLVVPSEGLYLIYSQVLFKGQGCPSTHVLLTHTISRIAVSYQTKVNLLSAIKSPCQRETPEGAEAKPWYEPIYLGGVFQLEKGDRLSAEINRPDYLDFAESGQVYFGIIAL

Read-out in this assay: Tumor necrosis factor (Homo sapiens) (UniProt P01375)
Kind of assay: BSK_LPS_TNFa: BioMAP Diversity Plus: LPS Assay for Tumour Necrosis Factor alpha (TNFa) Biomarker Activity (AID 2283085). The settings on record: primary human HUVEC with PBMC; actives raise or lower the signal. On the procedure:
BSK_LPS is a cell-based, multiplexed-readout assay that uses umbilical vein endothelium and peripheral blood mononuclear cells, a human vascular primary cell co-culture, with measurements taken at 24 hours after chemical dosing in a 96-well plate.BSK_LPS_TNFa is an assay component measured in the BSK_LPS assay. It measures TNF-a antibody related to regulation of gene expression using ELISA technology.Data from the assay component BSK_LPS_TNFa was analyzed into 1 assay endpoint. This assay endpoint, BSK_LPS_TNFa, was analyzed with bidirectional fitting relative to DMSO as the negative control and baseline of activity. Using a type of binding reporter, gain or loss-of-signal activity can be used to understand changes in the signaling as they relate to the gene TNF. Furthermore, this assay endpoint can be referred to as a primary readout, because this assay has produced multiple assay endpoints where this one serves a signaling function. To generalize the intended target to other relatable targets, this assay endpoint is annotated to the cytokine intended target family, where the subfamily is inflammatory factor.
The levels of cell surface (or secreted, indicated by the prefix "s") biomarker endpoints were measured by ELISA. Overt cytotoxicity to cells in confluent adherent cultures (all systems other than the BT system) was assessed by measuring total protein levels using sulforhodamine B (SRB) staining in parallel cultures at the time of biomarker measurements, indicated as SRB endpoints. For proliferation assays for adherent cell types, individual cell types are cultured at sub-confluence and relative cell numbers quantified by SRB staining at time points optimized for each system (48 h: 3C and CASM3C systems; 72 h: BT and HDF3CGF systems; 96 h: SAg system). SRB was performed by staining cells with 0.1% SRB after fixation with 10% TCA and reading wells at 560 nm.Viability and proliferation of PBMC (T cells) was quantified by Alamar Blue reduction for the SAg and BT systems. For PBMC viability (referred to as PBMC Cytotoxicity within the assay endpoint names), cells were plated (75,000/well in a 96-well plate) and then chemical samples added for 1 h before addition of activators, SEB and TSST-1 (20 ng/mL final concentration each). Cells were incubated for 90 h. Then, Alamar Blue (20 uL/well) (Invitrogen, Cat DAL1100) was added for 6 h, and the plates were read with a fluorescence microplate reader at 546/580 nm (excitation/emission). For PBMC proliferation, cells were plated and activated as above but incubated for only 16 h prior to addition of Alamar Blue. Plates were read after 6 h.
Consider `c1ccc(N=Nc2ccccc2)cc1`, for which the result was inactive.
As a reminder, the AC50 is the midpoint of the concentration-response curve, whichever way the signal moves. With `Nc1ccc(N=Nc2ccccc2)cc1`, the AC50 is 6.01 µM (active).
With `O=Cc1ccco1`, the result was inactive.
As to `ClCCOCCCl`, the outcome was inactive.
Same read-out and setting: in the case of `Nc1ccc([N+](=O)[O-])cc1` it was “inactive”; in that of `O=C(N[C@H](c1ccccc1)[C@@H]1CN2CCC1CC2)c1c(Cl)ccc(C(F)(F)F)c1Cl`, “inactive”; in that of `Cc1cccc(N)c1N`, “inactive”.
On the same count and under the same terms, in the case of `Oc1ccccc1Cl` it was “inactive”; in that of `[As]#[In]`, “inactive”; in that of `CN(C)c1ccccc1`, “inactive”.
On the same count and under the same terms, in the case of `O=C(Oc1ccc(Br)cc1)N1CCN2CCC1CC2` it was “inactive”.
Regarding `C[N+](C)(C)CC1CO1` (stereo not given), the outcome was inactive.
Still for that read-out and setting: the value for `[O-][Cl+]O` was “inactive”; that for `Cc1cc(N=Nc2ccccc2C)ccc1N` was “inactive”.
On the same count and under the same terms, in the case of `O=C1CCCO1` it was “inactive”; in that of `CCC(C)c1ccc(O)cc1` (stereo not given), “inactive”; in that of `CCCSC(=O)N(CCC)CCC`, “inactive”.
On the same count and under the same terms, in the case of `CC(O)CCO` (stereo not given) it was “inactive”.
With `C1=Cc2cccc3cccc1c23`, the result was inactive.
Still for that read-out and setting: in the case of `Cc1ccc(N=C=O)cc1N=C=O` it was “inactive”.
On the same count and under the same terms, the value for `Cc1ccc([N+](=O)[O-])cc1` was “inactive”.
`[Cl-].[Cl-].[Hg+2]`: the AC50 is 33 µM (active).
`N#CC(Br)Br`: the result was inactive.
On the same count and under the same terms, the value for `COc1cc(C=O)cc2c1[C@H](COC(N)=O)[C@]1(OC(C)=O)ON2C[C@H]2[C@@H]1N2C(C)=O` was “inactive”; that for `O=[N+]([O-])c1ccc(Oc2ccc(Cl)cc2Cl)cc1` was “inactive”; that for `OCCCBr` was “inactive”.
Consider `CC(C)(C)OOC(C)(C)CCC(C)(C)OOC(C)(C)C`, for which the result was inactive.
`CCCCOC(=O)c1ccccc1C(=O)OCc1ccccc1`: the outcome was inactive.
With `CCNS(=O)(=O)C(F)(F)C(F)(F)C(F)(F)C(F)(F)C(F)(F)C(F)(F)C(F)(F)C(F)(F)F`, the outcome was inactive and the AC50 was 1.1 µM (active).
For `COC(=O)c1ccccc1N`, the outcome was inactive.
Same read-out and setting: in the case of `Brc1ccc(Oc2ccccc2)cc1` it was “inactive”; in that of `CCCCCCCCOC(=O)c1ccc(C(=O)OCCCCCCCC)c(C(=O)OCCCCCCCC)c1`, “inactive”; in that of `Clc1ccc(Cl)c(Cl)c1`, “inactive”.
Regarding `CC(C)(C)C(O)(CCc1ccc(Cl)cc1)Cn1cncn1` (stereo not given), the outcome was inactive.
`CCN(CC)CCO`: the outcome was inactive.
Take `ClC1=C(Cl)C2(Cl)C3C(Cl)C=CC3C1(Cl)C2(Cl)Cl` (stereo not given): the half-maximal activity concentration (AC50) was 33.5 µM (active).
As for `CC(C)COC(=O)c1ccccc1C(=O)OCC(C)C`, the result was inactive.
Still for that read-out and setting: the value for `O=C(Nc1ccccc1)c1ccccc1I` was “inactive”; that for `CCN(CC)N=O` was “inactive”.
